Where “and” joins values, the source holds several entries; their conditions need not be identical. Equal values may be shown once. Among all 5,500 compounds or so, about 2,000 (36%) were called active. About 18% were inconclusive and are not listed. No stated cut-off is given here; in the data, active means normalized growth mostly below about 0.91 (no sharp cut-off); inconclusive means no clear call, values can overlap the other calls; inactive means mostly above about 0.92. The list shows a part of the results.
Assay: chemical genetic growth profiling, strain panel (AID 1159580);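 further: tested at 20 µM; growth read once vehicle control cultures reached saturation at 30 °C; 1 = growth at the plate median or of vehicle wells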
Conditions: S. cerevisiae deletion strains, growth OD

Measured: normalized growth

CCC(=O)OCC(=O)C1(OC(=O)CC)C(C)CC2C3CCC4=CC(=O)C=CC4(C)C3(Cl)C(O)CC21C (stereo unspecified)
inactive: locus YAL021C, strain ccr4, stronger effect = lower value 0.99 | locus YAL026C, strain drs2, stronger effect = lower value 1 | locus YAL030W, strain snc1, stronger effect = lower value 0.999 | locus YBL061C, strain skt5, stronger effect = lower value 0.98 | locus YBR009C, strain hhf1, stronger effect = lower value 0.996 | locus YBR021W, strain FUR4, stronger effect = lower value 1.04 | locus YBR023C, strain chs3, stronger effect = lower value 0.979 | locus YBR171W, strain sec66, stronger effect = lower value 0.963 | locus YBR229C, strain ROT2, stronger effect = lower value 1.02 | locus YBR231C, strain swc5, stronger effect = lower value 0.972 | locus YBR279W, strain paf1, stronger effect = lower value 0.99 | locus YCL011C, strain gbp2, stronger effect = lower value 1 | locus YCL016C, strain dcc1, stronger effect = lower value 1.01 | locus YCL029C, strain bik1, stronger effect = lower value 0.993 | locus YCL061C, strain MRC1, stronger effect = lower value 0.991 | locus YCL069W, strain vba3, stronger effect = lower value 0.977 | locus YCR088W, strain abp1, stronger effect = lower value 0.993 | locus YDL005C, strain med2, stronger effect = lower value 0.97 | locus YDL035C, strain GPR1, stronger effect = lower value 1.03 | locus YDL040C, strain nat1, stronger effect = lower value 0.973 | locus YDL074C, strain BRE1, stronger effect = lower value 1.03 | locus YDL101C, strain DUN1, stronger effect = lower value 1.01 | locus YDL185W, strain tfp1, stronger effect = lower value 0.998 | locus YDL192W, strain arf1, stronger effect = lower value 0.997 | locus YDR001C, strain nth1, stronger effect = lower value 0.989 | locus YDR069C, strain doa4, stronger effect = lower value 0.959 | locus YDR101C, strain arx1, stronger effect = lower value 0.969 | locus YDR137W, strain rgp1, stronger effect = lower value 0.932 | locus YDR150W, strain NUM1, stronger effect = lower value 1.01 | locus YDR159W, strain sac3, stronger effect = lower value 0.959 | locus YDR162C, strain NBP2, stronger effect = lower value 1.04 | locus YDR195W, strain ref2 0.975 | locus YDR297W, strain sur2, stronger effect = lower value 0.979 | locus YDR318W, strain mcm21, stronger effect = lower value 0.993 | locus YDR334W, strain swr1, stronger effect = lower value 0.991 | locus YDR335W, strain msn5, stronger effect = lower value 0.966 | locus YDR388W, stronger effect = lower value 0.99 | locus YDR392W, strain spt3, stronger effect = lower value 1.03 | locus YDR502C, strain sam2, stronger effect = lower value 0.994 | locus YEL003W, strain gim4, stronger effect = lower value 0.973 | locus YEL037C, strain rad23, stronger effect = lower value 0.975 | locus YEL061C, strain CIN8 (second series), stronger effect = lower value 0.975 | locus YEL061C, strain CIN8, stronger effect = lower value 1.01 | locus YER015W, strain faa2, stronger effect = lower value 0.986 | locus YER016W, strain bim1, stronger effect = lower value 0.996 | locus YER110C, stronger effect = lower value 0.984 | locus YER111C, strain swi4, stronger effect = lower value 0.967 | locus YER155C, strain BEM2 (second series), stronger effect = lower value 0.995 | locus YER155C, strain BEM2, stronger effect = lower value 1.01 | locus YER167W, strain BCK2, stronger effect = lower value 1.02 | locus YFR010W, strain ubp6, stronger effect = lower value 0.957 | locus YGL078C, strain dbp3, stronger effect = lower value 0.99 | locus YGL086W, strain mad1, stronger effect = lower value 0.989 | locus YGL167C, strain pmr1, stronger effect = lower value 0.948 | locus YGL173C, strain kem1, stronger effect = lower value 0.952 | locus YGL227W, strain vid30, stronger effect = lower value 0.983 | locus YGL240W, strain doc1, stronger effect = lower value 0.974 | locus YGL248W, strain PDE1, stronger effect = lower value 1.02 | locus YGL253W, strain hxk2, stronger effect = lower value 0.926 | locus YGR135W, strain pre9, stronger effect = lower value 1 | locus YGR229C, strain SMI1, stronger effect = lower value 1.03 | locus YGR252W, strain gcn5, stronger effect = lower value 1.02 | locus YHR013C, strain ard1, stronger effect = lower value 0.987 | locus YHR027C, strain rpn1, stronger effect = lower value 0.999 | locus YHR030C, strain SLT2, stronger effect = lower value 1.01 and 1.11 | locus YHR079C, strain IRE1 (second series), stronger effect = lower value 0.985 | locus YHR079C, strain IRE1, stronger effect = lower value 1.05 | locus YHR094C, strain hxt1, stronger effect = lower value 0.989 | locus YHR129C, strain ARP1, stronger effect = lower value 1.02 | locus YHR142W, strain chs7, stronger effect = lower value 0.913 | locus YHR200W, strain rpn10, stronger effect = lower value 0.99 | locus YIL066C, strain RNR3, stronger effect = lower value 1.03 | locus YIL073C, strain SPO22, stronger effect = lower value 1.01 | locus YIL125W, strain kgd1, stronger effect = lower value 0.99 | locus YIR030C, strain dcg1, stronger effect = lower value 0.984 | locus YJL092W, strain hpr5, stronger effect = lower value 0.978 | locus YJL095W, strain BCK1 (second series), stronger effect = lower value 0.982 | locus YJL095W, strain BCK1, stronger effect = lower value 1.02 and 1.04 | locus YJL115W, strain asf1, stronger effect = lower value 0.973 | locus YJL129C, strain trk1, stronger effect = lower value 0.922 | locus YJL134W, strain LCB3, stronger effect = lower value 1.01 | locus YJL154C, strain vps35, stronger effect = lower value 0.965 | locus YJL164C, strain tpk1, stronger effect = lower value 1.01 | locus YJL166W, strain qcr8, stronger effect = lower value 0.947 | locus YJL168C, strain set2, stronger effect = lower value 0.991 | locus YJL187C, strain SWE1 (second series), stronger effect = lower value 1

Reference: PubChem BioAssay AID1159580 (chemical genetic matrix, 2015)
